# Most compounds without a hit are left out; they make up all but 32% or so of the library.
# CYP2C9 activ: activators of human CYP2C9; P11712; recombinant CYP2C9, luciferin-H conversion, luminescence; stronger effect = higher value; factor 1 = untreated enzyme, 0 = blocked; activation factor at 5 µM; 96,000 compounds, 1.4% hits; AID 1024;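 active = activation factor of 2 or more for CYP2C9 at a 5 µM dose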;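 also: 0 = sulfaphenazole-blocked wells and 1 = vehicle-only wells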
# Target sequence (P11712 whole entry, looked up): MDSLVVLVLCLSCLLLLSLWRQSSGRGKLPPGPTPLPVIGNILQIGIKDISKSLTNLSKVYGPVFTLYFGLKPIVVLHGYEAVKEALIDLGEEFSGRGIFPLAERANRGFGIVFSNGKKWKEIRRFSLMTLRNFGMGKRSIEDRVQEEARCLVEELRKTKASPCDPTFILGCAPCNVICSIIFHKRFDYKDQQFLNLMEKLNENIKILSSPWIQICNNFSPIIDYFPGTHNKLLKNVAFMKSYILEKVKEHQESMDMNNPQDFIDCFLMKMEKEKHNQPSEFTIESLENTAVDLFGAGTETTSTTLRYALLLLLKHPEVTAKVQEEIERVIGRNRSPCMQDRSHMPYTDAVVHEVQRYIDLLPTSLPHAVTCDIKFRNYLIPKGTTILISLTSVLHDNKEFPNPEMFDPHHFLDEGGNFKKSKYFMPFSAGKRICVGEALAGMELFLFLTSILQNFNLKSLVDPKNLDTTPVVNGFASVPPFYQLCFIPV
# CYP2C9 inh: human CYP2C9 inhibition | inhibition, % at 5 µM | CYP2C9 Supersomes, luciferin-H conversion, luminescence | P11712 | 96,000 compounds, 20% hits;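 active = blocking of liver enzyme CYP2C9 beyond about 50% at 5 µM, limit read from the data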
# CYP2C19 act: cytochrome P450 2C19 (human) activation; recombinant CYP2C19, luciferin-H EGE luminescence; stronger effect = higher value; 0 = fully inhibited enzyme, 1 = untreated enzyme; activation factor at 5 µM; 96,000 tested, under 10 active; P33261;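 active = activation factor of at least 2 at 5 µM in the primary screen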;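 also: 0 = wells with 2.5 mM tranylcypromine and 1 = vehicle-only wells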
# PostGolgi ctrl: growth of the yeast control strain, post-Golgi counter-screen; inhibition, % at 10 µM; efflux-deficient yeast background strain, growth absorbance A615, 16 h; 98,000 compounds, 5% hits
# CYP2C19 inhib: inhibitors of human CYP2C19. P33261. CYP2C19 Supersomes, luciferin-H EGE luminescence, 30 min. inhibition, % at 5 µM. 96,000 compounds, 21% hits. AID 778;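 active = CYP2C19 inhibition above a set limit at 5 µM in the primary screen, cut at about 50% in these data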;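 also: plate controls were negative control wells for no effect and 2.5 mM tranylcypromine positive control for full effect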
# PostGolgi yeast: growth inhibition of a yeast mutant, post-Golgi transport screen; post-Golgi transport phenotypic cell assay; inhibition, % at 10 µM; 98,000 compounds, 0.9% hits; AID 739;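 also: yeast cells grown in 1536-well plates; yeast grown about 18 h at 30C before absorbance read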
# Starred values were filed as active, the others as inactive; . = no result given. Rule as the data show it, unless noted: active = inhibition above about 30%; inactive = the rest.
SMILES,CYP2C9 activ,CYP2C9 inh,CYP2C19 act,PostGolgi ctrl,CYP2C19 inhib,PostGolgi yeast
Nc1c(C(=O)NCc2ccc3c(c2)OCO3)nnn1-c1ccc(OC(F)(F)F)cc1,0.8,22.1,0.9,8.4,6.1,-15.0
Cc1[nH]c2ccccc2c1C(=O)CSc1nc2cc(S(=O)(=O)N3CCCCC3)ccc2o1,0.1,89.9*,0.4,9.4,60.2*,12.4
CCc1[nH]nc2c1C(c1cccc(OC(=O)N3CCOCC3)c1)C(C#N)=C(N)O2 (stereo not given),0.6,37.4,0.3,-0.9,70.3*,10.0
Cc1cc(NC(=O)CN2CCN(S(=O)(=O)c3ccc4ccccc4c3)CC2)no1,1.6,-64.2,1,7.1,0.3,-3.6
Brc1ccc(-c2cn3nc4c(nc3n2)CCCC4)cc1,0.8,18.6,0.6,19.9,38.2,15.2
COc1ccc(NC(=O)N2c3ccccc3CC2C)cc1OC (stereo not given),0.3,65.5*,0.6,9.5,44.3,-0.5
Cc1ccc(-c2nn(CC(=O)N(C)C)c(=O)c3ccccc23)cc1S(=O)(=O)N(C)C,0.4,62.2*,0.8,14.3,21.2,-2.6
CCCCN(CCCC)CCNC(=O)Cc1nc2c(c(=O)[nH]c(=O)n2C)n1C,1,-0.5,1,-5.2,1.0,-1.6
Cn1c2ccccc2c2c(C(=O)NCCCN3CCCC3=O)cn(C3CCCCC3)c(=O)c21,0.5,54.6*,0.7,1.8,32.8,7.9
CCCc1[nH]nc2c1C(c1ccc(OC)c(CSC3=NCCS3)c1)C(C#N)=C(N)O2 (stereo not given),0.4,57.8*,0.5,6.4,45.4,-3.1
CCOC(=O)N1CCN(c2nc3ccccc3nc2C(C#N)S(=O)(=O)c2ccc(C)cc2)CC1 (stereo not given),0.1,92.3*,0.7,18.0,33.2,2.5
COc1ccc(C2C=C(c3ccccc3)Nc3nc(CCCO)nn32)cc1 (stereo not given),0.3,66.7*,0.7,4.9,28.5,-0.8
COc1cccc(-c2nn(C)c3sc(C(=O)NCc4ccc5c(c4)OCO5)cc23)c1,0.1,87.2*,0.2,30.4*,75.8*,-8.8
CCOC(=O)c1ccc2ncc(C(=O)OCC)c(NCCCN3CCOCC3)c2c1,0.1,87.5*,0.2,-4.6,82.7*,15.5
Cc1ccccc1Cn1nc(C)c(NC(=O)c2sc3ccccc3c2Cl)c1C,0.8,16.5,0.8,33.3*,19.0,1.6
Cc1cc(Br)ccc1SCC(=O)OCC(=O)N1CCN(C(=O)c2ccco2)CC1,0.4,61.3*,0.3,2.5,66.3*,-3.1
COc1cccc(C(=O)C2CN(c3ccccc3)CC2c2ccc(Cl)cc2)c1 (stereo not given),0.8,22.1,1,6.3,4.0,7.7
Oc1ccc(Br)cc1CN1CCCCCCC1,1.1,-8.9,0.4,11.2,57.4*,3.4
COc1ccc(N(C)C(=O)c2cnc(N3CCN(c4ncccn4)CC3)c3ccccc23)cc1,0.3,68.7*,0.2,7.6,79.3*,-6.6
CN(CC(=O)NCc1ccc(Cl)cc1)S(=O)(=O)c1cccc2cccnc12,1.7,-72.0,0.5,11.1,45.2,2.7
O=C1NCC(O)=C1C=NC12CC3CC(CC(C3)C1)C2,1.1,-9.0,1,7.6,-2.7,-3.0
COc1ccc(NC(=O)c2cc3n(n2)C(C(F)(F)F)CC(c2ccc(OC)cc2)N3)cc1 (stereo not given),0.7,26.2,0.9,0.9,12.2,3.2
Cc1noc(C)c1COC(=O)c1ccccc1Sc1ccccc1C#N,0.3,74.2*,0.4,30.3*,59.1*,-8.3
CCOC(=O)C1CCCN(c2c(N3CCc4ccccc4C3)c(=O)c2=O)C1 (stereo not given),0.5,49.8,0.7,13.5,34.6,1.9
COc1cccc(/C=N/NC(=O)c2cc(-c3cccn3C)n[nH]2)c1,1.1,-12.3,1,3.6,1.1,3.8
SMILES,CYP2C9 activ,CYP2C9 inh,CYP2C19 act,PostGolgi ctrl,CYP2C19 inhib,PostGolgi yeast
Cc1ccc(C(=O)COC(=O)CCC(=O)Nc2cc(Cl)ccc2Cl)cc1[N+](=O)[O-],1,-1.6,0.9,-1.1,11.9,-8.7
Cc1cccc(OCc2nnc(SCC(=O)Nc3sc(C)c(C)c3C#N)n2C)c1,0.6,38.5,0.9,-0.5,11.9,0.8
CC(=O)Nc1nc2cc3c(cc2s1)OCO3,0.7,28.3,0.4,11.4,64.4*,5.2
O=C1NC(c2ccco2)Nc2sc3c(c21)CCN(Cc1ccccc1)C3 (stereo not given),0.3,68.6*,0.8,5.8,17.9,-8.4
COc1ccc(NC(=O)c2ccccc2NC(=O)c2ccco2)c(OC)c1,0.4,59.2*,0.8,15.3,24.0,-4.2
O=C(CCN1C(=O)c2ccncc2C1=O)Nc1ccc(F)cc1,0.9,11.9,1,0.3,2.2,-1.1
O=C(NCc1ccco1)C1CCN(S(=O)(=O)c2cccc3cccnc23)CC1,1.4,-38.6,0.6,-1.9,37.8,3.5
N#CC1=C(N)SC(N)=C(C#N)C1c1cccc(Oc2ccccc2)c1,0.1,92.3*,0.6,29.4,42.3,3.2
Cc1c(Cl)cccc1-n1c(SCC(=O)NCc2ccccc2Cl)nnc1-c1ccncc1,0.2,80.6*,0.1,13.1,93.6*,-2.6
COc1ccc(Cl)cc1N1C(=O)C2CCCN2C1c1ccccc1F (stereo not given),1.2,-21.0,0.6,5.2,38.6,-6.4
CC1CCN(C(=O)c2ccccc2NC(=O)c2cccc(S(=O)(=O)N3CCOCC3)c2)CC1,0.8,25.0,0.8,-4.9,16.7,-11.9
Cc1cc(NC(=O)COC(=O)COc2ccc3c(c2)CCC3)no1,1,-4.7,0.9,7.2,5.6,-1.1
C=CCc1cc(/C=N/NC(=O)CSc2nnc(CCCc3ccc(OC)cc3)o2)cc(OC)c1O,0.2,80.1*,0.1,4.5,89.2*,0.9
NC(=O)c1cccc2c(=O)oc3ccccc3c12,1,2.1,1,3.3,4.2,1.4
COC(=O)c1sc(NC(=O)COc2cccc3ccccc23)nc1C,0.7,33.3,0.8,9.6,19.5,-10.8
Cc1ccccc1-n1c(=O)c2c(n3cnnc13)-c1ccccc1CC21CCCCC1,1,-4.2,1.1,19.2,-9.2,-1.9
O=C(O)c1ccc2c(c1)C(=O)N(Cc1ccc3c(c1)OCO3)C2=O,1,1.0,1,-3.5,4.2,24.8
Cc1ccsc1C(=O)NNC(=S)NCC(C)C,0.7,27.5,0.1,4.2,91.1*,4.0
CCCC(=O)c1cc2c(cc1NC(=O)c1cccs1)OCCO2,0.9,6.8,1,4.8,3.0,1.1
O=C(O)C1CCCCC1C(=O)Nc1cccc(Cl)c1Cl (stereo not given),1,4.9,0.9,8.5,9.3,-2.4
Cc1ccc(N(Cc2ccccc2F)S(C)(=O)=O)cc1C,0.3,73.2*,0,-3.0,97.8*,-4.1
CCCn1cnc2cc(NCc3ccccn3)ccc21,0.9,14.0,0.8,-0.8,20.1,9.9
CCn1nnnc1SCC(=O)Nc1sc(C)c(C)c1C#N,0.2,79.0*,0.8,28.6,19.3,-13.9
CC(Nc1cc(N2CCN(C(=O)C(C)(C)C)CC2)ccc1[N+](=O)[O-])c1ccccc1 (stereo not given),0.5,50.2*,0.4,26.8,56.4*,-0.3
